Measured values from paper PMC8222333, “AsCas12a ultra nuclease facilitates the rapid generation of therapeutic cell medicines”.

B1: ACTA (dsDNA)
DNA 1: GCTATCTAGTGCTCAGTACGCACTGACTAAGGAAACTTCTGGCAGGACCAGGTCATGAGATCGGAAGAGCACACGTCTGAACTCCAGTCA
DNA 2: TGACTGGAGTTCAGACGTGTGCTCTTCCGATCTCATGACCTGGTCCTGCCAGAAGTTTCCTTAGTCAGTGCGTACTGAGCACTAGATAGC
RNA: AAUUUCUACUCUUGUAGAUAGGAAACUUCUGGCAGGACC
B2: ATTC (dsDNA)
DNA 1: GCTATCTAGTGCTCAGTACGCACTGATTCAGGAAACTTCTGGCAGGACCAGGTCATGAGATCGGAAGAGCACACGTCTGAACTCCAGTCA
DNA 2: TGACTGGAGTTCAGACGTGTGCTCTTCCGATCTCATGACCTGGTCCTGCCAGAAGTTTCCTGAATCAGTGCGTACTGAGCACTAGATAGC
RNA: AAUUUCUACUCUUGUAGAUAGGAAACUUCUGGCAGGACC
B3: ACTC (dsDNA)
DNA 1: GCTATCTAGTGCTCAGTACGCACTGACTCAGGAAACTTCTGGCAGGACCAGGTCATGAGATCGGAAGAGCACACGTCTGAACTCCAGTCA
DNA 2: TGACTGGAGTTCAGACGTGTGCTCTTCCGATCTCATGACCTGGTCCTGCCAGAAGTTTCCTGAGTCAGTGCGTACTGAGCACTAGATAGC
RNA: AAUUUCUACUCUUGUAGAUAGGAAACUUCUGGCAGGACC
B4: AGGA (dsDNA)
DNA 1: GCTATCTAGTGCTCAGTACGCACTGAGGAAGGAAACTTCTGGCAGGACCAGGTCATGAGATCGGAAGAGCACACGTCTGAACTCCAGTCA
DNA 2: TGACTGGAGTTCAGACGTGTGCTCTTCCGATCTCATGACCTGGTCCTGCCAGAAGTTTCCTTCCTCAGTGCGTACTGAGCACTAGATAGC
RNA: AAUUUCUACUCUUGUAGAUAGGAAACUUCUGGCAGGACC
B5: ATTG (dsDNA)
DNA 1: GCTATCTAGTGCTCAGTACGCACTGATTGAGGAAACTTCTGGCAGGACCAGGTCATGAGATCGGAAGAGCACACGTCTGAACTCCAGTCA
DNA 2: TGACTGGAGTTCAGACGTGTGCTCTTCCGATCTCATGACCTGGTCCTGCCAGAAGTTTCCTCAATCAGTGCGTACTGAGCACTAGATAGC
RNA: AAUUUCUACUCUUGUAGAUAGGAAACUUCUGGCAGGACC
B6: AATC (dsDNA)
DNA 1: GCTATCTAGTGCTCAGTACGCACTGAATCAGGAAACTTCTGGCAGGACCAGGTCATGAGATCGGAAGAGCACACGTCTGAACTCCAGTCA
DNA 2: TGACTGGAGTTCAGACGTGTGCTCTTCCGATCTCATGACCTGGTCCTGCCAGAAGTTTCCTGATTCAGTGCGTACTGAGCACTAGATAGC
RNA: AAUUUCUACUCUUGUAGAUAGGAAACUUCUGGCAGGACC
B7: ACTG (dsDNA)
DNA 1: GCTATCTAGTGCTCAGTACGCACTGACTGAGGAAACTTCTGGCAGGACCAGGTCATGAGATCGGAAGAGCACACGTCTGAACTCCAGTCA
DNA 2: TGACTGGAGTTCAGACGTGTGCTCTTCCGATCTCATGACCTGGTCCTGCCAGAAGTTTCCTCAGTCAGTGCGTACTGAGCACTAGATAGC
RNA: AAUUUCUACUCUUGUAGAUAGGAAACUUCUGGCAGGACC

Target: dAsCas12a Ultra (Acidaminococcus sp., UniProt U2UMQ6 1-1307, M537R;F870L;D908A;E993A;D1235A)
Test: Spec-seq (native PAGE EMSA with sequencing of bound and unbound); 25 mM Tris-HCl pH 7.4, 150 mM KCl, 5 mM MgCl2, 10% glycerol, 1 mM DTT, 40 ng/uL salmon sperm DNA; 400 nM Cas12a, 480 nM crRNA, 50 nM library, 37 C 1 h; native PAGE at room temperature; high values mean tight binding
Conditions: protein: recombinant

Binder	binding signal [lnKA]
B1	-7.24
B2	-4.57
B3	-6.74
B4	-8.33
B5	-5.43
B6	-8.65
B7	-7.71

Target: dAsCas12a E174R (Acidaminococcus sp., UniProt U2UMQ6 1-1307, E174R;D908A;E993A;D1235A)
Test: as above
Conditions: protein: recombinant

Binder	binding signal [lnKA]
B1	-5.96
B2	-3.93
B3	-6.65
B5	-4.83
B6	-8.08
B7	-7.65

Target: dAsCas12a S542R (Acidaminococcus sp., UniProt U2UMQ6 1-1307, S542R;D908A;E993A;D1235A)
Test: as above
Conditions: protein: recombinant

Binder	binding signal [lnKA]
B1	-7.5
B2	-4.41
B3	-7.33
B4	-8.24
B5	-4.9
B6	-8.19
B7	-7.86

Target: d-enCas12a (Acidaminococcus sp., UniProt U2UMQ6 1-1307, E174R;S542R;K548R;D908A;E993A;D1235A)
Test: as above
Conditions: protein: recombinant

Binder	binding signal [lnKA]
B1	-5.02
B2	-0.519
B3	-4.8
B4	-5.52
B5	-1.2
B6	-2.56
B7	-5.67

Target: d-enCas12a-Ultra (Acidaminococcus sp., UniProt U2UMQ6 1-1307, E174R;S542R;K548R;M537R;F870L;D908A;E993A;D1235A)
Test: as above
Conditions: protein: recombinant

Binder	binding signal [lnKA]
B1	-1.82
B2	-0.186
B3	-1.58
B4	-3.42
B5	-0.339
B6	-0.883
B7	-2.87

Target: dAsCas12a WT (Acidaminococcus sp., UniProt U2UMQ6 1-1307, D908A;E993A;D1235A)
Test: Spec-seq (native PAGE EMSA with sequencing of bound and unbound); 25 mM Tris-HCl pH 7.4, 150 mM KCl, 5 mM MgCl2, 10% glycerol, 1 mM DTT, 40 ng/uL salmon sperm DNA; 400 nM Cas12a, 480 nM crRNA, 50 nM library, 37 C 1 h; native P; high values mean tight binding
Conditions: not given

Binder	binding signal [lnKA]
B2	-6.67
B5	-7.65

Target: dAsCas12a K548R (Acidaminococcus sp., UniProt U2UMQ6 1-1307, K548R;D908A;E993A;D1235A)
Test: Spec-seq (native PAGE EMSA with sequencing of bound and unbound); 25 mM Tris-HCl pH 7.4, 150 mM KCl, 5 mM MgCl2, 10% glycerol, 1 mM DTT, 40 ng/uL salmon sperm DNA; 400 nM Cas12a, 480 nM crRNA, 50 nM library, 37 C 1 h; native PAGE at room temperature; high values mean tight binding
Conditions: protein: recombinant

Binder	binding signal [lnKA]
B2	-5.19
B5	-6.23
B6	-8.64
